Source: PubChem
FLuc modulator: qHTS profiling assay for firefly luciferase inhibitor/activator using purifed enzyme and Km concentrations of substrates (counterscreen for miR-21 project); Luciferin 4-monooxygenase (Photinus pyralis), P08659; purified FLuc, Km substrates, luminescence inhibition; Potency, µM (top dose mostly 57.5 µM), for inactives: top-dose activity change, negative = inhibition, hits mostly inhibitors; 360,000 tested, 6.9% active; AID 588342, 2011;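 further: plate controls were vehicle for no effect and reference inhibitor for full effect; nearly all actives have a fitted effect of over 55% in size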
Target sequence (P08659 whole entry, looked up): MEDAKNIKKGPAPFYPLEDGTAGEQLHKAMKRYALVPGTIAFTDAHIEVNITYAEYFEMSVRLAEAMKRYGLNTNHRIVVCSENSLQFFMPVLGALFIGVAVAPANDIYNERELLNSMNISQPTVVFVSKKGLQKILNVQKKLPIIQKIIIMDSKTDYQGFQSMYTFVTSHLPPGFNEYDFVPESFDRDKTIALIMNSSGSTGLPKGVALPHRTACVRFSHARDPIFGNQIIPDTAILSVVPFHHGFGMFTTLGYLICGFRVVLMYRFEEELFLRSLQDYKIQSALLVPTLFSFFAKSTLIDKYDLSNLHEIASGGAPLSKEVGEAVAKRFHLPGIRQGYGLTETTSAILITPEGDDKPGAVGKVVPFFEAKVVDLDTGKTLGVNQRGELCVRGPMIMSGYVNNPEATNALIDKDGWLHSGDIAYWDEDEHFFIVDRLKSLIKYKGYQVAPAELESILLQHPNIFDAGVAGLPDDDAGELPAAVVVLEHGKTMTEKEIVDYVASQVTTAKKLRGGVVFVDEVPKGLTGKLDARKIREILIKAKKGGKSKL
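Biochemical qHTS of compounds, final roughly 60 µM downward over six points, against 10 nM purified firefly luciferase using Km concentrations of substrates (10 uM D-luciferin, 10 uM ATP) in Tris acetate pH 7.5 buffer; luminescence output.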
Rab9 promoter act: qHTS Assay for Rab9 Promoter Activators. Huh7 Rab9 promoter-luciferase reporter, luminescence, 24 h. Potency, µM (top dose mostly 9.22 µM), for the others: top-dose activation, negative = inhibition, hits mostly activators. 320,000 tested, 2.8% active. AID 485297, 2010; further: % of control where 0% means no effect; nearly all actives have a fitted effect of over 60% in size
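Quantitative HTS format; Huh7 Rab9-luciferase reporter cells (1500/well) receive compound 2 h post-plating, incubate 24 h at 37 °C, then get luciferase reagent for 10 min before luminescence reading.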
Luc counter: Counterscreen for Luciferase (Kinase-Glo TM) Inhibition; Luciferin 4-monooxygenase (Photuris pensylvanica), Q27757; Kinase-Glo luciferase, ATP luminescence, 8 min; Potency, µM (highest dose often 38.3 µM), for the others: at the top dose activity change, negative = inhibition, hits mostly inhibitors; 200,000 tested, 0.28% active; AID 1379, 2008; further: on the % scale 0 is the no-effect control and ±100 the full control effect; nearly all actives have a fitted effect of over 60% in size
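Inhibition of Kinase-Glo luciferase light generation was assessed at 10 uM ATP in pH 7.2 imidazole buffer, with luminescence measured after eight minutes at ambient temperature.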
ELG1 genotoxic: qHTS screen for small molecules that induce genotoxicity in human embryonic kidney (HEK293T) cells expressing luciferase-tagged ELG1; HEK293T ELG1-luciferase reporter, luminescence, 16 h; 330,000 tested, 1.3% active; Potency, µM (highest dose often 46 µM), without a hit: at the highest dose activity change, positive = activation, usual class: activators; further: % of control where 0% means no effect; nearly all actives have a fitted effect of over 60% in size
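Quantitative HTS format in 1536-well plates. HEK293T ELG1-luciferase reporter cells receive test compound and are incubated 16 hr at 37 °C, 5% CO2; ONE-Glo added, 30 min room temperature, then luminescence read.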
NPC1 promoter act: qHTS Assay for NPC1 Promoter Activators; Huh7 NPC1 promoter luciferase reporter, 24 h; Potency, µM (titrated, usually from 9.22 µM), for the others: top-dose activation, actives largely listed as activators; 320,000 tested, 2.4% active; further: % of control where 0% means no effect; nearly all actives have a fitted effect of over 60% in size
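In 1536-well qHTS, Huh7 cells harboring an NPC1 promoter–luciferase construct received compound for 24 h; activation was quantified by luminescence following luciferase reagent addition.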
SMN2 splice enh: qHTS Assay for Enhancers of SMN2 Splice Variant Expression. HEK293 SMN2-luciferase splicing reporter, luminescence, 30-36 h. Potency, µM (highest dose often 46.1 µM), for inactives: at the top dose activity change, positive = activation, usual class: activators. 210,000 tested, 2.8% active; further: % of control where 0% means no effect; nearly all actives have a fitted effect of over 55% in size
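HEK293 cells carry an SMN2 […]–luciferase reporter in which exon 7 inclusion puts luciferase in frame. Cells were plated 10-12 h before compound addition, then incubated 30-36 h at 37C. ONE-Glo luminescence was read; sodium butyrate at 4.5 mM final served as control.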
Active calls of the source: *; [ ] = dose if it differs, or a comment. Hits are enriched below; roughly 7.3% of the tested compounds scored in any of these assays. The call rests on the fitted dose curve; in most records, active means well fitted curve in the direction sought with a large enough effect; inconclusive means small, poorly fitted or top-dose-only effect, or another doubt; inactive means no such curve, though single readings can be large; an effect the other way counts as inactive or inconclusive. Potency means the concentration at half of the fitted maximal effect.

Screening C/C(=N\NC(=O)COc1ccc(C(C)(C)C)cc1)c1ccc2c(c1)OCCO2 returned FLuc modulator 19µM*, Rab9 promoter act -1.4%, Luc counter -0.3%, ELG1 genotoxic -0.6%, NPC1 promoter act -2.7% and SMN2 splice enh 1.3%.
For COc1cc(/C=C2/C(=N)N3OC(C)=CC3=NC2=O)ccc1OC(=O)c1ccco1 the results were FLuc modulator 4.4%, Rab9 promoter act 0.9%, Luc counter -0.7%, ELG1 genotoxic 0.1%, NPC1 promoter act -3.6% and SMN2 splice enh -1.0%.
Cc1sc2ncnc(NCC(c3ccccc3)N(C)C)c2c1C (stereo not drawn) was read as FLuc modulator -1.3%, Rab9 promoter act -11.4%, ELG1 genotoxic -2.0% and NPC1 promoter act 2.1%.
Screening Cc1cc(NC(=O)CSc2nnc(-c3ccc4c(c3)OCCO4)o2)no1 returned FLuc modulator inconclusive, Rab9 promoter act inconclusive, Luc counter 11.4%, ELG1 genotoxic inconclusive, NPC1 promoter act inconclusive and SMN2 splice enh 7.08µM*.
O=C(Nc1ccc(Cl)c(Cl)c1)Nc1ccccc1O was read as FLuc modulator 6.01µM*, Rab9 promoter act 3.98µM*, ELG1 genotoxic inconclusive and NPC1 promoter act 3.98µM*.
For Cc1ccc(C(=O)Nc2ccc3c(c2)C(=O)N(CC2CCCO2)C3=O)cc1 (stereo not drawn) the results were FLuc modulator 4.78µM*, Rab9 promoter act 1.6%, ELG1 genotoxic -9.7% and NPC1 promoter act 9.0%.
For CCOc1ccccc1C(=O)Nc1cccc2cccnc12 the results were FLuc modulator 26.9µM*, Rab9 promoter act 0.2%, ELG1 genotoxic -4.9% and NPC1 promoter act -2.2%.
Screening COc1cc(CN(C(=O)c2ccccc2[N+](=O)[O-])c2ccccn2)cc(OC)c1OC returned FLuc modulator -1.9%.
`O=C(COc1ccccc1F)Nc1ccc2c(c1)OCCO2` gave FLuc modulator 6.75µM*, Rab9 promoter act 3.16µM*, ELG1 genotoxic 10.3µM* and NPC1 promoter act 1.78µM*.
CCOc1ccc(CCNC(=O)c2cc3c(=O)oc4ccc(C)cc4c3s2)cc1OCC was read as FLuc modulator 3.0% and SMN2 splice enh -9.2%.
For O=C(CSc1nnc(SCc2ccccc2Cl)s1)N/N=C/c1ccc(C(=O)O)cc1 the results were FLuc modulator 3.38µM*, Rab9 promoter act 3.5%, ELG1 genotoxic 0.4% and NPC1 promoter act 1.4%.
Screening COc1cccc(C(=O)c2cn(CC(=O)NCc3ccccc3)c3nc(C)ccc3c2=O)c1 returned FLuc modulator 2.8%.
`COc1cc(OC)c(OC)cc1/C=C1/Cc2ccccc2C1=O` gave FLuc modulator 5.5%, Rab9 promoter act -3.6%[1.84 µM], ELG1 genotoxic 2.9% and NPC1 promoter act -9.4%.
`CN1CCN(c2ccc(NC(=O)c3ccc4ccccc4c3)cc2)CC1` gave FLuc modulator 1.9µM*, Rab9 promoter act 0.562µM*, ELG1 genotoxic 1.83µM* and NPC1 promoter act 0.316µM*.
Screening COc1ccc(OCCSc2nc(N)cc(=O)[nH]2)cc1 returned FLuc modulator -10.6%, Rab9 promoter act -2.3%, Luc counter -0.6%, ELG1 genotoxic 0.5% and NPC1 promoter act -2.0%.
O=C(/C=C/c1ccco1)Nc1ccc2nn(-c3ccccc3)nc2c1 was read as FLuc modulator -17.7%, Rab9 promoter act inconclusive, Luc counter -0.2%, ELG1 genotoxic 1.4%, NPC1 promoter act 21.8% and SMN2 splice enh 15.7%.
Screening COc1ccccc1-c1nnc2n(CCc3ccccc3)c(=O)c3ccccc3n12 returned FLuc modulator -7.0%.
`O=S(=O)(c1ccc(Br)cc1)c1nnn2c1nc(NCc1ccc3c(c1)OCO3)c1sccc12` gave FLuc modulator -1.4%.
`CC(C)N=C1NN=C(c2ccc(Cl)c(Cl)c2)CS1` gave FLuc modulator 3.38µM*, Rab9 promoter act 0.355µM*, Luc counter -9.8%, ELG1 genotoxic 2.06µM*, NPC1 promoter act 1.41µM* and SMN2 splice enh 5.01µM*.
For COc1ccc(-c2cc3nc(C)c(CCC(=O)N4CCN(c5ccccc5F)CC4)c(C)n3n2)c(OC)c1 the results were FLuc modulator -10.3% and SMN2 splice enh -4.9%.
For COc1ccc(C2c3cccn3CCN2S(=O)(=O)c2ccc([N+](=O)[O-])cc2)cc1 (stereo not drawn) the results were FLuc modulator -2.5%.
`Cc1cc(NC(=O)/C=C/c2ccccc2Cl)no1` gave FLuc modulator inconclusive, Rab9 promoter act 2.82µM*, Luc counter -0.8%, ELG1 genotoxic 12.5%, NPC1 promoter act 2.82µM* and SMN2 splice enh inconclusive.
`O=c1cc(-c2cccc(F)c2)[nH]c2ccc(Cl)cc12` gave Luc counter 1.9%[39.9 µM].
`O=C1COc2cc(S(=O)(=O)CCC(=O)N3CCN(c4cccc(Cl)c4)CC3)c(Cl)cc2N1` gave FLuc modulator -5.3%.
`COCCCNC(=O)c1ccc(Cn2c(=O)c3ccccc3n(Cc3c(C)cc(C)cc3C)c2=O)cc1` gave FLuc modulator 0.6% and SMN2 splice enh -1.2%.
Cc1ccc(Nc2ncnc3c2oc2ccccc23)cc1 was read as FLuc modulator 3.38µM*, Rab9 promoter act 2µM*, Luc counter -1.9%, ELG1 genotoxic 7.31µM*, NPC1 promoter act 2.51µM* and SMN2 splice enh 12.6µM*.
For Cc1cc(NC(=O)c2ccccc2)ccc1NC(=O)c1ccccc1Cl the results were FLuc modulator inconclusive, Rab9 promoter act 10.1%, ELG1 genotoxic -3.6% and NPC1 promoter act -0.2%.
For COc1ccc(S(=O)(=O)N2CCCCC2)cc1NC(=O)c1[nH]c(C)c(C(C)=O)c1C the results were ELG1 genotoxic 11.6µM*.
`CCOC(=O)C1C(=O)C=C(c2ccc(C)cc2)CC1c1cccc([N+](=O)[O-])c1` (stereo not drawn) gave FLuc modulator 10.7µM*, Rab9 promoter act 0.4%, ELG1 genotoxic -6.4% and NPC1 promoter act -4.0%.
Screening c1cc2c(cc1-n1cnnn1)OCO2 returned FLuc modulator -3.2%, Rab9 promoter act 6.9%, Luc counter -1.6%, ELG1 genotoxic 0.2%, NPC1 promoter act 1.9% and SMN2 splice enh 17.4%.
